# Records with an inconclusive call do not appear. Values without a mark were called inactive. Activity calls are given as the source filed them. The call rests on the fitted dose curve; in most records, active means well fitted inhibition curve with a large enough effect; inconclusive means small, poorly fitted or top-dose-only effect; inactive means flat fitted curve, though single readings scatter.
# System: HaCat
# Test: Cytotoxic Profiling of Annotated Libraries Using Quantitative High-Throughput Screening (AID 1296008); further: nearly all actives have a fitted effect of over 60% in size
# Conditions: Five cell lines viability, CellTiter-Glo ATP luminescence, 48-72 h; max response: stronger effect = lower value
# Outline: (§1)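 Cytotoxicity was measured as CellTiter-Glo ATP luminescence, read after 10 min at room temperature. Compound treatment of the cells lasted 48 or 72 hr at 37 degrees Celsius in a qHTS format.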
# On the % scale 0 is the no-effect control and ±100 the full control effect; potency means the concentration at half of the fitted maximal effect.
row,Compound,outcome
1,O=C(c1cc(Cc2n[nH]c(=O)c3ccccc23)ccc1F)N1CCCNCC1,inactive
2,CCNC1(C(N)=O)CCN(c2ncnc3c2nc(-c2ccccc2Cl)n3-c2ccc(Cl)cc2)CC1,inactive
3,CCCOc1ccc(S(=O)(=O)N2CCN(CCO)CC2)cc1-c1nc2c(CCC)cn(CC)c2c(=O)[nH]1,inactive
4,CN1CCN(C2=Nc3ccccc3Nc3ccc(OS(=O)(=O)C(F)(F)F)cc32)CC1,inactive
5,CCOc1ccc(CCNC(=O)c2cc3sc(Cl)cc3n2C)cc1OCC,inactive
6,NS(=O)(=O)c1ccc(NC(=O)Nc2ccc(F)cc2)cc1,inactive
7,O=C(Nc1cccnc1)c1cc(-c2ccnc(F)c2)ccc1OCc1ccccc1,inactive
8,Cc1cc(C)c(-n2cc(C)c3c(Cl)nc(C)nc32)c(C)c1,inactive
9,Cc1cc(C)c(S(=O)(=O)n2cc(C)cc2C)c(C)c1,inactive
10,O=C(c1ccc(OC(F)F)c(C#Cc2ccccn2)c1)N1Cc2cccnc2C1,inactive
11,CC1=C(C(=O)Nc2cc(Cl)ccc2Cl)C(c2ccco2)C2=C(CCCC2=O)N1 (stereo not given),inactive
12,COc1ccc2c(NC(=O)Nc3cccc(C(F)(F)F)n3)ccnc2c1,inactive
13,CC[C@H](C)/C=C(C)/C=C/C1=CC2=CC(=O)[C@]3(C)OC(=O)[C@@H](C(C)=O)[C@@H]3C2=CO1,inactive
14,C=C1C(=O)O[C@@H]2[C@H]1CC[C@H](C)[C@]1(CCC(=O)O1)C2(C)O (stereo not given in full),inactive
15,CN1CCN(c2ccc(-c3cccc(CN4CCOCC4)c3)cc2NC(=O)c2c[nH]c(=O)cc2C(F)(F)F)CC1,inactive
16,CC(C)OC(=O)N1CCC(Oc2ncnc3c2cnn3-c2ccc(S(C)(=O)=O)cc2F)CC1,inactive

# System: KB-3-1
# Test: as above
# Conditions: Five cell lines viability, CellTiter-Glo ATP luminescence, 48-72 h; max response: stronger effect = lower value
# Outline: as §1
Compound,max response [%],outcome,Potency
COc1ccc(S(=O)(=O)Nc2cc(Cl)cc(Cl)c2OC)cc1N1CCNCC1,-5.04,,
CC(=O)O[C@H]1[C@@]2(O)C[C@H](C)[C@H](OC(=O)c3ccccc3)[C@@H]2[C@@H](OC(=O)CO)[C@]2(OC(C)=O)C[C@H]3C(=O)C(C)(C)C[C@@H]3[C@@]1(C)[C@H]2OC(C)=O,-0.153,,
COc1ccc2cc(-c3cc(-c4cc(Cl)cc(Cl)c4)nn3C(C)c3ccc(C(=O)NCCC(=O)O)cc3)ccc2c1 (stereo not given),-23.8,,
CCCCC1CCC(c2nc(-c3ccncc3)no2)CC1 (stereo not given),-26.8,,
CC(C)CCCCC(=O)N[C@@H](CO)C(=O)N[C@@H](CC(C)C)C(=O)[C@@]1(CO)CO1,-12,,
COc1ccc(NC(=O)c2ccc(-c3ccc(C(=N)N)cc3C)cc2)cc1N1CCN(C)CC1,-9.57,,
CC(C)(Cc1nc(-c2ccc(O)cn2)no1)C(=O)NC1=C(C(=O)O)CCCC1,2.15,,
CCCN(CCc1ccsc1)C1CCc2c(O)cccc2C1 (stereo not given),0.967,,
CCn1c(=O)n([C@H]2CCCN(c3nccc(-c4cc5ccccc5o4)n3)C2)c2ccccc21,-9.5,,
CC(=O)OC1CC(C)(C(=O)O)CC2C3=CC(=O)C4C5(C)CCC(OC6OC(C(=O)O)C(O)C(O)C6OC6OC(C(=O)O)C(O)C(O)C6O)C(C)(C)C5CCC4(C)C3(C)CCC12C (stereo not given),3.1,,
COC1=CC(=O)C=C(C)C12Oc1c(Cl)c(OC)cc(OC)c1C2=O (stereo not given),,inactive,
O=C(Nc1ccn(Cc2ccc(O)cc2C(F)(F)F)n1)c1c(F)cccc1F,-23.9,,
Cc1cccc(N2CCN(C(=O)c3cc(S(=O)(=O)N(C)C)ccc3N3CCCC3)CC2)c1C,,inactive,
COC(=O)c1ccnc(-c2cc(C(=O)Nc3ccc(C4(N)CC4)cc3)ccn2)c1,-6.68,,
COc1ccc(CCO[C@@H]2O[C@H](CO[C@H]3OC[C@](O)(CO)[C@H]3O)[C@@H](OC(=O)/C=C/c3ccc(O)c(O)c3)[C@H](O[C@@H]3O[C@@H](C)[C@H](O)[C@@H](O)[C@H]3O)[C@H]2O)cc1OC,2.16,,
CC(C)(C)c1ccc(C(=O)Nc2cn3cc(-n4ccnc4)ccc3n2)cc1,7.42,,
C[C@@H](NC(=O)C(=O)c1c[nH]c2ccc([N+](=O)[O-])cc12)c1ccccc1,-11,,
COc1ccc(NC(=O)c2ccc(-c3ccc(-c4nnc(C)o4)cc3C)cc2)cc1N1CCN(C)CC1,2.03,,
C=C1C(=O)OC2CC(C)C(CCC(C)O)=CCC12 (stereo not given),,inactive,
CC(C)Nc1nc(Nc2ccccc2)nc(-c2ccccc2)n1,-2.52,,

Compound,max response [%],outcome,Potency
O=C(NCCCNc1nc(Nc2cccc(CN3CCOCC3)c2)ncc1C1CC1)C1CCC1,,,20.6 µM (active)
Cc1cc2c(N3CCCC3)nc(N3CCCC3)nc2n1C,-0.182,,
Cc1cc(OCCCS(C)(=O)=O)cc(C)c1-c1cccc(COc2ccc(C3=CC(=O)NS3=O)cc2)c1 (stereo not given),3.57,,
O=C(c1cc(Cc2n[nH]c(=O)c3ccccc23)ccc1F)N1CCCNCC1,,inactive,
CCNC1(C(N)=O)CCN(c2ncnc3c2nc(-c2ccccc2Cl)n3-c2ccc(Cl)cc2)CC1,6.15,,
CCCOc1ccc(S(=O)(=O)N2CCN(CCO)CC2)cc1-c1nc2c(CCC)cn(CC)c2c(=O)[nH]1,7.41,,
CN1CCN(C2=Nc3ccccc3Nc3ccc(OS(=O)(=O)C(F)(F)F)cc32)CC1,-4.68,,
CCOc1ccc(CCNC(=O)c2cc3sc(Cl)cc3n2C)cc1OCC,-5.99,,
NS(=O)(=O)c1ccc(NC(=O)Nc2ccc(F)cc2)cc1,-12,,
O=C(Nc1cccnc1)c1cc(-c2ccnc(F)c2)ccc1OCc1ccccc1,6.84,,
Cc1cc(C)c(-n2cc(C)c3c(Cl)nc(C)nc32)c(C)c1,-3.82,,
Cc1cc(C)c(S(=O)(=O)n2cc(C)cc2C)c(C)c1,2.85,,
O=C(c1ccc(OC(F)F)c(C#Cc2ccccn2)c1)N1Cc2cccnc2C1,-1.9,,
CC1=C(C(=O)Nc2cc(Cl)ccc2Cl)C(c2ccco2)C2=C(CCCC2=O)N1 (stereo not given),7.23,,
COc1ccc2c(NC(=O)Nc3cccc(C(F)(F)F)n3)ccnc2c1,,inactive,
CC[C@H](C)/C=C(C)/C=C/C1=CC2=CC(=O)[C@]3(C)OC(=O)[C@@H](C(C)=O)[C@@H]3C2=CO1,4.01,,
C=C1C(=O)O[C@@H]2[C@H]1CC[C@H](C)[C@]1(CCC(=O)O1)C2(C)O (stereo not given in full),,inactive,
CN1CCN(c2ccc(-c3cccc(CN4CCOCC4)c3)cc2NC(=O)c2c[nH]c(=O)cc2C(F)(F)F)CC1,,inactive,
CC(C)OC(=O)N1CCC(Oc2ncnc3c2cnn3-c2ccc(S(C)(=O)=O)cc2F)CC1,-25.6,,
